Compounds without any hit were thinned out: in the full panel of roughly 83,000, 20% have a hit.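 Results are percent growth after 48 hours of single-concentration exposure. 100 means growth as in untreated cells, lower positive values show inhibition; negative values down to -100 show cell death.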 Calls of active or inactive are those of the source. The calls were made as follows: active = growth percent below 10; inactive = the rest.
Key:
Assay in all cases: NCI-60 one-dose screen, 48 h (100 = growth as untreated, 0 = no growth, -100 = all killed)
Details in all cases: 10 µM unless noted
DU-145 prostate = test system: DU-145 prostate
K-562 leukemia = test system: K-562 leukemia
MALME-3M melanoma = test system: MALME-3M melanoma
MDA-MB-231 breast = test system: MDA-MB-231 breast
RXF 393 renal = test system: RXF 393 renal
SF-268 CNS = test system: SF-268 CNS
SF-295 CNS = test system: SF-295 CNS
SF-539 CNS = test system: SF-539 CNS
UACC-257 melanoma = test system: UACC-257 melanoma
M14 melanoma = test system: M14 melanoma

| Compound | growth (DU-145 prostate) | growth (K-562 leukemia) | growth (MALME-3M melanoma) | growth (MDA-MB-231 breast) | growth (RXF 393 renal) | growth (SF-268 CNS) | growth (SF-295 CNS) | growth (SF-539 CNS) | growth (UACC-257 melanoma) | growth (M14 melanoma) |
| --- | --- | --- | --- | --- | --- | --- | --- | --- | --- | --- |
| Nc1ncccc1O | 22.8% (inactive) | 67.6% (inactive) | 131% (inactive) | 117% (inactive) | 76.1% (inactive) | 96% (inactive) | 82.4% (inactive) | 106% (inactive) | 91.3% (inactive) | 102% (inactive) |
| C=C1C(=O)O[C@H]2[C@H]1CC/C(CNC(=O)Cc1c[nH]c3ccccc13)=C\CC[C@@]1(C)O[C@@H]21 | 26.5% (inactive) | -12.2% (active) | 14.2% (inactive) | 16.1% (inactive) | -72.3% (active) | 51.2% (inactive) | 69.9% (inactive) | -27.1% (active) | 5.96% (active) | 3.28% (active) |
| CC1SC(c2ccccc2O)N(NC(=O)CCC(=O)c2nc3ncccc3[nH]2)C1=O (stereo not given) | 102% (inactive) | 109% (inactive) | 94% (inactive) | 103% (inactive) | 96.4% (inactive) | 95.7% (inactive) | 96.2% (inactive) | 93.1% (inactive) | 99.4% (inactive) | 97.6% (inactive) |
| CCCn1c(=S)sc2c(NNC(C)=O)nc(C)nc21 | 134% (inactive) | 68.8% (inactive) | 101% (inactive) | 103% (inactive) | 98.5% (inactive) | 111% (inactive) | 121% (inactive) | 90.6% (inactive) | 91.7% (inactive) | 108% (inactive) |
| CC(C)(C)c1ccc(S(=O)(=O)Oc2ccc(-c3sc4cc(OS(=O)(=O)c5ccc(C(C)(C)C)cc5)ccc4c3C(=O)c3ccc(OCCN4CCCCC4)cc3)cc2)cc1 | 114% (inactive) | 103% (inactive) | 107% (inactive) | 103% (inactive) | 103% (inactive) | 102% (inactive) | 94.5% (inactive) | 96.8% (inactive) | 106% (inactive) | 99.2% (inactive) |
| CC(C)C1C2=C(NCCN1C(=O)c1ccncc1)C(C)(C)N(Cc1ccccc1)C2=O (stereo not given) | 105% (inactive) | 98.1% (inactive) | 96.6% (inactive) | 100% (inactive) | 126% (inactive) | 96.9% (inactive) | 96.5% (inactive) | 108% (inactive) | 105% (inactive) | 101% (inactive) |
| COC(=O)[C@@]12CC=C(C)[C@]3(C[C@H](c4ccoc4)OC3=O)[C@H]1C=C[C@@H](O)[C@@]2(O)C(=O)OC | 98.3% (inactive) | 94.1% (inactive) | 104% (inactive) | 110% (inactive) | 114% (inactive) | 98.1% (inactive) | 96.4% (inactive) | 98.7% (inactive) | 82.1% (inactive) | 101% (inactive) |
| CCCc1cc(=O)oc2c(C(=O)CC(C)C)c(O)c(CC=C(C)C)c(O)c12 | 31.3% (inactive) | 14.3% (inactive) | -6.82% (active) | -15.9% (active) | 27.3% (inactive) | 26.5% (inactive) | 17.8% (inactive) | 42.2% (inactive) | 22.7% (inactive) | 33.6% (inactive) |
| COc1cc([C@@H](CCO)C[C@H](C)c2ccc3ccccc3c2)cc(OC)c1OC | 47.1% (inactive) | 12.1% (inactive) | 44.5% (inactive) | 43.8% (inactive) | 32.3% (inactive) | 48.9% (inactive) | 19.6% (inactive) | 9.87% (active) | 60.6% (inactive) | 15.5% (inactive) |
| COc1ccc(-c2cc(C(=O)N3N=C(c4ccc(N)cc4)CC3c3ccc(Cl)cc3)c3cc(OC)ccc3n2)cc1 (stereo not given) | 83.7% (inactive) | 14.6% (inactive) | 62.1% (inactive) | 85% (inactive) | 78.9% (inactive) | 68.4% (inactive) | 66.7% (inactive) | 15.4% (inactive) | 77.2% (inactive) | 5.95% (active) |
| CCCCC#Cc1c(I)n(C2OC(CO[Si](C)(C)C(C)(C)C)C3OC(C)(C)OC32)c(=O)n(C(=O)c2ccccc2)c1=O (stereo not given) | 74.7% (inactive) | 6.35% (active) | 1.91% (active) | 10.1% (inactive) | -56.8% (active) | 36.8% (inactive) | 74% (inactive) | 3.54% (active) | 77.6% (inactive) | 78.6% (inactive) |
| Cc1cccc(N=Nc2cccc(C)c2)c1 | 112% (inactive) | 138% (inactive) | 100% (inactive) | 86.4% (inactive) | 115% (inactive) | 110% (inactive) | 97.9% (inactive) | 110% (inactive) | 113% (inactive) | 108% (inactive) |
| COc1cccc(CNc2c3ccccc3nc3ccccc23)c1OC | 41.7% (inactive) | 15.5% (inactive) | 50.6% (inactive) | 41.9% (inactive) | 29.9% (inactive) | 61.7% (inactive) | 33% (inactive) | 18.9% (inactive) | 54.8% (inactive) | 34.5% (inactive) |
| O=C(O)CC(C(=O)O)/C(=C\c1ccccc1)c1ccccc1 (stereo not given) | 139% (inactive) | 103% (inactive) | 117% (inactive) | 121% (inactive) | 104% (inactive) | 113% (inactive) | 115% (inactive) | 122% (inactive) | 100% (inactive) | 121% (inactive) |
| CCOC(=O)C#Cc1c(C(=O)OCC)nnn1[C@@H]1O[C@H](COC)[C@@H](OC)[C@H]1OC | 92.6% (inactive) | 9.33% (active) | 25.8% (inactive) | 107% (inactive) | 14% (inactive) | 106% (inactive) | 95.1% (inactive) | 84.7% (inactive) | 59.3% (inactive) | 61.8% (inactive) |
| COC(=O)/C=C1/SC(=Nc2ccc(F)cc2)N(CCc2c[nH]c3ccc(O)cc23)C1=O | 37.2% (inactive) | 37.7% (inactive) | 58.9% (inactive) | 59.3% (inactive) | 32% (inactive) | 45.9% (inactive) | 61.5% (inactive) | 45.3% (inactive) | 39.4% (inactive) | 40.1% (inactive) |
| COC1C(O)CC(OC2CC(OC3CC(O[C@@H]4C(=O)c5c(cc6cc(OC7CC(OC8CC(O)C(O)C(C)O8)C(O)C(C)O7)c(C)c(O)c6c5O)CC4[C@H](OC)[C@@H](O)C(C)=O)OC(C)C3O)OC(C)C2O)OC1C (stereo not given in full) | 15.8% (inactive) | 9.22% (active) | -11.6% (active) | 36.2% (inactive) | -57.5% (active) | 21.5% (inactive) | 8.38% (active) | -6.81% (active) | -14.7% (active) | -21.2% (active) |
| Fc1cccc(-c2nc(-c3c[nH]c4ncccc34)cs2)c1 | 63.8% [100 µM] (inactive) | 94% [100 µM] (inactive) | 0.186% [100 µM] (active) | 44.6% [100 µM] (inactive) | 51.7% [100 µM] (inactive) | 45.5% [100 µM] (inactive) | 17.2% [100 µM] (inactive) | 56.1% [100 µM] (inactive) | 99.3% [100 µM] (inactive) | 22.2% [100 µM] (inactive) |
| Oc1c(CN2CCC(N3CCOCC3)CC2)cc(Cc2cc(CN3CCC(N4CCOCC4)CC3)c(O)c3ncccc23)c2cccnc12 | 34.5% (inactive) | 11.1% (inactive) | 56.1% (inactive) | 8.58% (active) | 53.5% (inactive) | 25.5% (inactive) | -21.1% (active) | 6.51% (active) | 64.5% (inactive) | 11.3% (inactive) |
| C#Cc1cccc(Nc2ncnc3cc(NC(=O)CCl)ccc23)c1 | -96.8% (active) | -15.6% (active) | -74.3% (active) | -70.3% (active) | -86.2% (active) | -59.7% (active) | -82.5% (active) | -90.9% (active) | -7% (active) | -87.4% (active) |
